Experimental data taken from PubChem BioAssay AID686979 (National Center for Advancing Translational Sciences (NCATS), 2013).
Out of some 420,000 compounds screened, about 50,000 (12%) were called active. A call without a number means that no potency is given here. About 26% were inconclusive and are not listed. The call rests on the fitted dose curve; in most records, active means well fitted inhibition curve with a large enough effect; inconclusive means small, poorly fitted or top-dose-only effect; inactive means flat fitted curve, though single readings scatter. Only a selection was taken, and actives are over-represented in it overall.

assay: qHTS for Inhibitors of human tyrosyl-DNA phosphodiesterase 1 (TDP1): qHTS in cells in presence of CPT; conditions: chicken DT40 Tdp1-/-;hTDP1 cells + 20 nM CPT, ATP luminescence, 48 h; series mostly up to 46.2 µM; further: nearly all actives have a fitted effect of over 55% in size
How it was run: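 Cell growth measured by CellTiter-Glo luminescence after a minimum 48 h, 37 C compound exposure with 20 nM CPT in Tdp1-knockout DT40 cells stably expressing hTDP1, seeded 400/well; qHTS titration format.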
Potency means the concentration at half of the fitted maximal effect.

Which Potency does the source give for `O=C(CC1SC(=Nc2ccccc2F)N(CCN2CCOCC2)C1=O)Nc1ccc(F)cc1F` (stereo not drawn) here?
The Potency was “inactive”.

For `CC(C)(C)c1ccc(S(=O)(=O)NC(=O)C2(C)CCN2C(=O)CC2CC2)cc1` (stereo not drawn), which Potency is on record?
Its Potency is “inactive”.

For `Cc1ccc(-n2ncc3c(=O)n(Cc4cccc(C(F)(F)F)c4)cnc32)cc1C`, which Potency is on record?
Its Potency is “inactive”.

With `COc1ccc(C(C(=O)NCC2CCCO2)N(C(=O)Cn2nnc3ccccc32)c2ccc(NC(C)=O)cc2)cc1OC` (stereo not drawn) as the molecule, how does the Potency read?
The Potency was “inactive”.

With `COc1cccc(CC(=O)Nc2nc(-c3ccc(OC)c(OC)c3)cs2)c1` as the molecule, how does the Potency read?
The Potency was “inactive”.

Which Potency does the source give for `COc1ccccc1CNC(=O)[C@@H]1CCCN1C(=O)[C@@H]1Cc2ccccc2CN1C(=O)OC(C)(C)C` here?
The Potency was 18.4 µM (active).

For `CC(C)Cn1c(=O)c2ccccc2n2c(CCC(=O)NCc3ccccn3)nnc12`, which Potency is on record?
The Potency was “inactive”.

Which Potency does the source give for `CC1=C/C(=N\OS(=O)(=O)c2ccccc2)C=CC1=O` here?
The Potency was 0.631 µM (active).

With `CCCn1nnnc1NCc1ccc(OC)cc1` as the molecule, how does the Potency read?
The Potency was “inactive”.

For `O=C(Nc1ccncc1)c1cc(-c2ccccn2)nc2ccc(Br)cc12`, which Potency is on record?
The Potency was “inactive”.

Which Potency does the source give for `Cc1nnc(SCC(=O)N2CCc3ccccc32)n1-c1ccccc1` here?
Its Potency is “inactive”.

With `CN1CCN(C(=O)c2cnn(-c3ccccc3)c2NC(=O)c2ccc([N+](=O)[O-])cc2)CC1` as the molecule, how does the Potency read?
Its Potency is “inactive”.

For `O=C(N/N=C/c1ccccn1)C12CC3CC(CC(C3)C1)C2`, which Potency is on record?
Its Potency is “inactive”.

With `COc1ccc(CNC(=O)Cn2nnc(-c3ccc(S(C)(=O)=O)cc3)n2)cc1` as the molecule, how does the Potency read?
The Potency was “inactive”.

With `Cc1cc(-n2cnc(-c3cn(C)nc3C)n2)no1` as the molecule, how does the Potency read?
Its Potency is “inactive”.

Which Potency does the source give for `Cc1cccc(CSc2ccc(-c3cccs3)nn2)c1` here?
Its Potency is “inactive”.

For `Cc1ccc(C(=O)Nc2ccc3[nH]c(=O)c(=O)[nH]c3c2)cc1`, which Potency is on record?
Its Potency is “inactive”.

With `CC(C)CC1(C(=O)NCc2ccccn2)C=CCN1C(=O)c1ccccc1` (stereo not drawn) as the molecule, how does the Potency read?
Its Potency is “inactive”.

With `Cc1ccsc1-c1cc(C(=O)O)c2c(ccc3ccccc32)n1` as the molecule, how does the Potency read?
Its Potency is “inactive”.

Which Potency does the source give for `Brc1ccccc1C1Nc2cccc3cccc(c23)N1` here?
The Potency was “inactive”.

With `CCc1noc(C)c1C(=O)N1CCCSC1=Nc1ccccc1OC` as the molecule, how does the Potency read?
Its Potency is “inactive”.

Which Potency does the source give for `Cn1nnc2cc(C(=O)NCCC3=CCCCC3)ccc21` here?
The Potency was “inactive”.

Which Potency does the source give for `COc1ccc2nc(N3C(=O)C(O)=C(C(=O)c4ccco4)C3c3ccco3)sc2c1` (stereo not drawn) here?
The Potency was “inactive”.

With `Cc1ccc(CN2CCN(Cc3cccc(C)n3)CC2CCO)cc1` (stereo not drawn) as the molecule, how does the Potency read?
Its Potency is “inactive”.

For `Cc1nc(C)c(C(=O)N(c2ccc(C)c(C)c2)C(C(=O)NCc2ccco2)c2ccccc2)s1` (stereo not drawn), which Potency is on record?
The Potency was “inactive”.

With `O=c1oc2cc(O)ccc2cc1-c1ccc(F)cc1` as the molecule, how does the Potency read?
Its Potency is 20.6 µM (active).

With `CC(=O)C1=C(O)C(=O)N(c2ccc(Br)cc2)C1c1ccc([N+](=O)[O-])cc1` (stereo not drawn) as the molecule, how does the Potency read?
Its Potency is “inactive”.

With `COc1ccc(CCNC(=O)C(=O)NCC2OCCN2S(=O)(=O)c2cccs2)cc1OC` (stereo not drawn) as the molecule, how does the Potency read?
The Potency was “inactive”.

Which Potency does the source give for `COc1ccc(C2=CC(c3cccc(OC)c3)n3nnnc3N2)cc1` (stereo not drawn) here?
Its Potency is “inactive”.

Which Potency does the source give for `CN1CCN(CCC(=O)N/N=C/C=C2\N(C)c3ccccc3C2(C)C)CC1` here?
The Potency was “inactive”.

For `Cc1csc(=O)n1CCC(=O)OCC(=O)NNC(=O)c1ccc(Br)cc1`, which Potency is on record?
Its Potency is “inactive”.

Which Potency does the source give for `CC(=O)C(CC(=O)N1CCCC1)C(=O)Nc1ccc(Cl)cc1` (stereo not drawn) here?
Its Potency is “inactive”.

With `CCOC(=O)c1sc(-c2cccc([N+](=O)[O-])c2)cc1N` as the molecule, how does the Potency read?
Its Potency is “inactive”.

For `CC1(C(=O)NS(=O)(=O)c2ccc(C#N)cc2)CCN1C(=O)CC1CCCC1` (stereo not drawn), which Potency is on record?
The Potency was “inactive”.

With `CN(Cc1cccs1)C(=O)Cc1c[nH]c2ccccc12` as the molecule, how does the Potency read?
The Potency was “inactive”.

Which Potency does the source give for `OC(CBr)C[n+]1cccc2cc(Br)ccc21` (stereo not drawn) here?
Its Potency is 4.47 µM (active).

With `O=C(NCC(=O)N(CC1CCCO1)C(C(=O)NC1CCCCC1)c1ccccc1)c1ccco1` (stereo not drawn) as the molecule, how does the Potency read?
The Potency was “inactive”.

Which Potency does the source give for `Cc1cc(C)cc(OCC(=O)Nc2cc(NC(=O)COc3cc(C)cc(C)c3)cc(C(=O)O)c2)c1` here?
The Potency was “inactive”.

With `Cc1ccccc1CSCCNC(=O)c1ccc(N(C)S(=O)(=O)c2ccccc2)cc1` as the molecule, how does the Potency read?
Its Potency is 18.4 µM (active).

For `O=C(NC(=S)Nc1ccc(Cl)cc1Cl)C1CC1`, which Potency is on record?
The Potency was 20.6 µM (active).

With `CC(C)CN(C(=O)c1cccc(S(=O)(=O)N2CCCCC2)c1)C1CCS(=O)(=O)C1` (stereo not drawn) as the molecule, how does the Potency read?
Its Potency is “inactive”.

With `Cc1cc(C(=O)OCC(=O)Nc2ccccc2Cl)c(C)o1` as the molecule, how does the Potency read?
The Potency was “inactive”.

For `CC(C)NC(=O)N1Cc2cc(C(=O)NCC(F)(F)F)nc(-c3cccc(-c4cc5ccccc5o4)c3)c2[C@@H]1CCO`, which Potency is on record?
The Potency was 18.4 µM (active).

With `CN(C)C(=S)N=c1ssc(=S)n1Cc1ccco1` as the molecule, how does the Potency read?
Its Potency is 1.64 µM (active).

With `Cc1ccc2nc(SCC(=O)N3CCN(c4ccccc4)CC3)nc(=O)n2c1` as the molecule, how does the Potency read?
Its Potency is “inactive”.

Which Potency does the source give for `CC(C)C[C@H](NC(=O)C1CC(=O)N(c2ccc3c(c2)OCCO3)C1)C(=O)NC1CCCC1` (stereo partly drawn) here?
Its Potency is “inactive”.

For `C/C=C/C(=O)OCc1csc(CC(=O)Nc2ccccc2C)n1`, which Potency is on record?
Its Potency is “inactive”.

For `COc1ccc(C(=O)COC(=O)Cn2cnc3c2c(=O)n(C)c(=O)n3C)c(OC)c1`, which Potency is on record?
Its Potency is “inactive”.

For `COC(=O)C(C)n1cnc2c(nnn2-c2cccc(Cl)c2)c1=O` (stereo not drawn), which Potency is on record?
Its Potency is “inactive”.

With `COc1ccc(C(=O)OCC(=O)c2ccc(Cl)s2)c(OC)c1OC` as the molecule, how does the Potency read?
Its Potency is “inactive”.

With `CCN(CC(=O)NC1CCS(=O)(=O)C1)c1nc(-c2cccnc2)nc2ccccc12` (stereo not drawn) as the molecule, how does the Potency read?
Its Potency is “inactive”.

Which Potency does the source give for `Cc1ccc(C(=O)NNC(=O)c2ccncc2)cc1S(=O)(=O)N1CCCCC1` here?
The Potency was “inactive”.

Which Potency does the source give for `COCC(=O)N(C)C[C@H]1Oc2cc(Br)ccc2S(=O)(=O)N([C@H](C)CO)C[C@H]1C` here?
The Potency was “inactive”.

For `Cn1ccnc1-c1nnn(-c2ccc(F)cc2)n1`, which Potency is on record?
Its Potency is “inactive”.

With `CCc1cccc(NC(=O)CCNS(=O)(=O)c2cccc3nonc23)c1` as the molecule, how does the Potency read?
Its Potency is “inactive”.

With `CCCCCCNC(=O)O[C@H]1CN(C(=O)OC(C)C)N(C(=O)OC(C)C)[C@@H]2CN(S(=O)(=O)c3ccc(C)cc3)C[C@]12O` as the molecule, how does the Potency read?
Its Potency is 18.4 µM (active).

Which Potency does the source give for `Cc1cc(S(=O)(=O)NCC(C)C)ccc1OCC(=O)NC1CC1` here?
The Potency was “inactive”.

With `Cc1cc(C)cc(-n2ccnc2SCC(=O)Nc2nc3ccccc3s2)c1` as the molecule, how does the Potency read?
Its Potency is 18.4 µM (active).

For `Cc1ccc(C2(C)NC(=O)N(CC(=O)Nc3ccccc3C(=O)N3CCCCC3)C2=O)cc1` (stereo not drawn), which Potency is on record?
Its Potency is “inactive”.

With `COc1ccc(C(=O)CN2C(=O)NC3(CCc4ccccc43)C2=O)c(OC)c1` (stereo not drawn) as the molecule, how does the Potency read?
The Potency was “inactive”.

With `COc1ccc(C2=NN(C(=O)c3ccccc3C(=O)O)C(c3ccccc3O)C2)cc1` (stereo not drawn) as the molecule, how does the Potency read?
The Potency was “inactive”.

Which Potency does the source give for `CCCS(=O)(=O)c1ncc(Cl)c(C(=O)Nc2scc(-c3ccccc3)c2C(=O)OCC)n1` here?
The Potency was 2.31 µM (active).

For `COc1cccc(CNC(=O)CCC(=O)N2CC3CCCN3c3ccccc32)c1` (stereo not drawn), which Potency is on record?
The Potency was 14.6 µM (active).

Which Potency does the source give for `Cc1ccccc1C(=O)Nc1ccccc1NC(=O)c1ccccc1C` here?
The Potency was “inactive”.

Which Potency does the source give for `CCc1noc(C)c1C(=O)OCC(=O)c1ccc(NC(=O)CC(C)C)cc1` here?
The Potency was 20.6 µM (active).

For `CNC(=S)N1CCN(c2ccccn2)CC1`, which Potency is on record?
The Potency was “inactive”.

For `CC/C(O)=C1\C(=O)CC(C)(C)CC1=NCCc1nc2ccccc2[nH]1`, which Potency is on record?
The Potency was 23.1 µM (active).

With `O=C(Cc1ccc(F)cc1)N1CCN=C1SCc1cccc([N+](=O)[O-])c1` as the molecule, how does the Potency read?
Its Potency is “inactive”.

With `CCOc1ccc(NC(=O)c2c(NC(=O)Cc3ccccc3)sc3c2CCC(C)C3)cc1` (stereo not drawn) as the molecule, how does the Potency read?
The Potency was 16.4 µM (active).

Which Potency does the source give for `CCCCNC(=S)N/N=C1\CCCCc2ccccc21` here?
The Potency was 23.1 µM (active).

Which Potency does the source give for `c1ccc(-c2ccc3c(c2)NC(C2Nc4cc(-c5ccccc5)ccc4O2)O3)cc1` (stereo not drawn) here?
Its Potency is “inactive”.

Which Potency does the source give for `Cc1cc(Cl)ccc1NC(=S)N1CCC(C(N)=O)(N2CCCCC2)CC1` here?
The Potency was “inactive”.

Which Potency does the source give for `COC(=O)C1(C)NC(c2ccc(C)cc2)C2C(=O)N(c3ccc(F)cc3)C(=O)C21` (stereo not drawn) here?
Its Potency is “inactive”.

Which Potency does the source give for `Cc1cc(NC(=O)CN2C(=O)NC(CC(C)C)C2=O)no1` (stereo not drawn) here?
The Potency was “inactive”.

With `O=[N+]([O-])c1ccccc1Nc1ccc(O)cc1` as the molecule, how does the Potency read?
The Potency was “inactive”.

Which Potency does the source give for `S=C(NCc1ccco1)NCc1ccccc1Cl` here?
The Potency was “inactive”.

For `Cc1nnc(SCC(=O)Nc2ccc(S(=O)(=O)Nc3ccc(Cl)nn3)cc2)s1`, which Potency is on record?
The Potency was “inactive”.

For `CCCCOc1ccc(CN2C(=O)C(=O)c3cc(Br)cc(C)c32)cc1OC`, which Potency is on record?
The Potency was 0.82 µM (active).
